Test [1] is described as follows: blockers of polyQ-driven CASP3 activation – cell-based (AID 1583). Particulars: polyglutamine-induced caspase-3 activation, cell assay; stronger effect = higher value;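 tested at 10 µM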.
Test [2] can be described thus: yeast 75Q aggregation reduction – 75Q-TubU reporter (AID 1593). Particulars: Yeast 75Q polyglutamine aggregation reporter.
A short description of test [3]: restoration of touch response, mutant HTT neurons – whole organism, C. elegans mechanosensory neurons, N-terminal huntingtin (AID 1599). Particulars: C. elegans polyQ-huntingtin mechanosensory neurons, stronger effect = higher value.
Test [4] is described as follows: blockers of cytochrome c efflux from mitochondria – biochemical, purified mitochondria (AID 1603).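 Note: mouse liver mitochondria challenged with calcium chloride; signal normalized to the plate average as 100%.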 Particulars: stronger effect = lower value.
A short description of test [5]: polyglutamine aggregate formation blockers (AID 1604). Particulars: polyglutamine-induced protein aggregation inhibition assay; stronger effect = higher value; tested at 2.5 µM.
Test [6] can be described thus: glutamate transport activators, MN-1 cells, MN-1 cell line (AID 1612).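 Note: tested at 1 µM final; 0% = mean of DMSO vehicle wells on each plate; positive means more glutamate uptake than control and negative means less.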 Particulars: MN-1 motor neuron cells, stronger effect = higher value.
Test [7] is described as follows: GFP-Q80 aggregate reduction, neuronal-like cells, cell-based, NGF-treated PC12, GFPQ80 (AID 1614).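 Note: lower means fewer inclusions and 0 means no inclusions at all.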 Particulars: PC12 NGF-treated GFP-polyQ80 inclusion reduction.
Test [8] in a line: 75Q-TubH aggregate inhibition, S. cerevisiae, yeast (AID 1616). Particulars: S. cerevisiae 75Q-TubH polyglutamine aggregation suppression; stronger effect = higher value.
A short description of test [9]: P. berghei load reduction in hepatocytes – cell-based, HepG2, luciferase luminescence, HepG2 viability, primary screen (AID 624349).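 Note: 100% = mean of DMSO negative control wells on the same plate.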 Particulars: P. berghei liver stage in HepG2, luciferase luminescence, concentration not given here; parasite load remaining: stronger effect = lower value; viability: measured here: HepG2 viability without parasites.
Test [10] can be described thus: EMT-state selective cytotoxicity in co-culture – imaging, PC-3E GFP, TEM4-18 mCherry, primary screen (AID 1345086;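 active = compounds killing one labelled cell type while sparing the other, by normalised counts and ratio limits, not self-fluorescent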;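 for all read-outs here: cells exposed to compound for 72 h before imaging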;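 for red/green cell ratio (normalised): normalised mesenchymal count divided by normalised epithelial count so high means epithelial killing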). Particulars: PC-3E GFP / TEM4-18 mCherry co-culture, imaging cell counts, at 1 µM; for red/green cell ratio (normalised): actives lie on both sides, counts scaled to control wells, 1 = unselective.
Test [11] in a line: viability loss with induced miR-34 in A549 – imaging, A549 dox-inducible miR-34, nuclei and caspase counts, primary screen (AID 1347080;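 active = compounds whose cell count with miR-34 switched on is under 0.7 times the count with it off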). Particulars: A549 miR-34 inducible, Hoechst nuclei count, 48 h.
Test [12] can be described thus: galactose survival enhancers in mitochondrial complex I cybrids – cell-based, galactose medium, ATP luminescence, primary screen (AID 1645843;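 active = z-score of at least 1.8 in each of two replicates, scored against plate mean and spread of sample wells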;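 note: positive z means more ATP and so rescue of galactose-driven cybrid death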). Particulars: complex I mutant cybrid cells, 72 h, stronger effect = higher value.
Where [13] appears, read: measured here: epithelial PC-3E GFP cell survival.
Setting [14] is: measured here: mesenchymal TEM4-18 mCherry cell survival.
[15] abbreviates: stronger effect = lower value, cell number ratio, induced over uninduced.
[16] abbreviates: measured here: relative caspase fold change +Dox/-Dox.
[17] abbreviates: measured here: total cells with miR-34 induction, stronger effect = lower value.
[18] abbreviates: measured here: total cells without miR-34 induction.

Each structure is given as a SMILES string. “And” between values parts separate entries of the source, which are not always exact repeats. Equal values may be shown once. For some assays here: Entries with a potency or affinity are not part of this list. The source made the active and inactive calls. Cut-off read from the data, not from the text of the source, unless noted: active = parasite load remaining mostly below about 12% (no sharp cut-off); inactive = mostly above about 10%.

The record followed here is PubChem BioAssay.

In the case of `CCOC(=O)OC(C)OC(=O)C1N2C(=O)C(NC(=O)[C@H](N)c3ccccc3)C2SC1(C)C` (stereo not given in full), the inhibition in test [1] came out at 5.61%. The compound also returned a score in [2] of 1.5. Besides, the rescue above control in [3] is -4.3. The cytochrome c release ratio in test [4] was determined as 0.96. In addition, in [5], the inhibition of aggregation turned out to be 70.4%. In test [6], the glutamate uptake change is -13.3%. This compound also showed an inclusion score in test [7] of 2. This compound also yielded an aggregation suppression score in [8] of 1.07. Moreover, the parasite load remaining in test [9] is 43.5% (inactive). Moreover, the viability in [9] amounted to 104%. For the same compound, the red/green cell ratio (normalised) in [10] is 1.19 (inactive). The normalised cell number in test [10] (setting [13]) stood at 1.07; in test [10] (setting [14]), 1.27. The fold change in test [11] (setting [15]) is 0.906 (inactive); in [11] (setting [16]), 2.54. The results for the cell count in test [11] (setting [17]) and in test [11] (setting [18]) were 11600 and 12800, respectively.
On to `CC1(C)O[C@@H]2CC3C4C[C@H](F)C5=CC(=O)CC[C@]5(C)C4[C@@H](O)C[C@]3(C)[C@]2(C(=O)CO)O1` (stereo not given in full), for which the inhibition in [1] was 6.64%. Further, in test [2], the score was 1.49. Further, in test [3], the rescue above control was found to be 7.14. The cytochrome c release ratio in [4] worked out at 1.08. In addition, the inhibition of aggregation in [5] is 66.7%. For the same compound, in test [6], the glutamate uptake change was determined as 17%. In [7], this compound had an inclusion score of 2.5. Also, in test [8], the aggregation suppression score is 0.898. Also, the parasite load remaining in test [9] is 151% (inactive) and 47.9% (inactive). Besides, the viability in test [9] was 68.8% and 102%. Further, in [10], the red/green cell ratio (normalised) is 1.21 (inactive). Moreover, the normalised cell number in [10] (setting [13]) was determined as 1.17; in [10] (setting [14]), 1.42. The results for the fold change in test [11] (setting [15]) and in test [11] (setting [16]) were 0.854 (inactive) and 2.6, respectively. The cell count in test [11] (setting [17]) turned out to be 7720; in test [11] (setting [18]), 9050.
Take `C#C[C@]1(O)CCC2C3CCc4cc(OC)ccc4C3CC[C@@]21C` (stereo not given in full): the parasite load remaining in [9] is 13.7% (inactive). Further, the viability in [9] turned out to be 131%. Besides, the red/green cell ratio (normalised) in [10] is 1.01 (inactive). In addition, the normalised cell number in [10] (setting [13]) is 1.1; in [10] (setting [14]), 1.11. The fold change in [11] (setting [15]) is 0.913 (inactive) and 0.85 (inactive); in test [11] (setting [16]), 1.29 and 1.24. Moreover, the cell count in test [11] (setting [17]) was 8740 and 9660; in test [11] (setting [18]), 9570 and 11400. Besides, the z-score in test [12] was -1.44 (inactive).
As to `Cc1onc(-c2ccccc2)c1C(=O)NC1C(=O)N2[C@@H]1SC(C)(C)[C@@H]2C(=O)O` (stereo not given in full), in [1], the inhibition came to 7.8%. In [2], this compound displayed a score of 1.09. In test [3], the rescue above control was determined as 17.4. Further, the cytochrome c release ratio in [4] was 0.85. Besides, the inhibition of aggregation in test [5] is -11.1%. In addition, the glutamate uptake change in [6] was -21.8%. In [7], this compound gave an inclusion score of 2. This compound also registered an aggregation suppression score in test [8] of 1.34. Besides, in [9], the parasite load remaining was 86.3% (inactive) and 60.5% (inactive). Also, the viability in [9] is 72.2% and 86.2%. Moreover, the red/green cell ratio (normalised) in [10] is 0.97 (inactive). The normalised cell number stood at 1.16 in [10] (setting [13]) and 1.12 in test [10] (setting [14]). Moreover, the fold change in test [11] (setting [15]) is 0.832 (inactive); in [11] (setting [16]), 1.09. The results for the cell count in [11] (setting [17]) and in test [11] (setting [18]) were 11300 and 13500, respectively.
Turning to `C[C@]12CCC3c4ccc(O)cc4CCC3C1CC[C@@H]2O` (stereo not given in full), in [1], the inhibition came out at 29.2%. The score in [2] came out at 0.39. The compound further displayed a rescue above control in test [3] of 6.83. Further, the cytochrome c release ratio in [4] came to 1.24. Further, the inhibition of aggregation in [5] is 47.9%. Besides, the glutamate uptake change in test [6] turned out to be 35.2%. The inclusion score in test [7] is 2. The same compound displayed an aggregation suppression score in test [8] of 0.216. In addition, the parasite load remaining in test [9] was 84% (inactive) and 56.6% (inactive). Besides, in test [9], the viability is 74.3% and 92.5%. The red/green cell ratio (normalised) in test [10] is 1.16 (inactive). In addition, the figures for the normalised cell number in test [10] (setting [13]) and in [10] (setting [14]) were 1.32 and 1.53, respectively. Further, the fold change in test [11] (setting [15]) was 0.991 (inactive); in [11] (setting [16]) it was 1.49. Moreover, the cell count in test [11] (setting [17]) amounted to 11000; in test [11] (setting [18]) it was 11100.
On to `C#C[C@]1(OC(C)=O)CCC2C3CCC4=CC(=O)CC[C@@H]4C3CC[C@@]21C` (stereo not given in full), for which the inhibition in test [1] worked out at 17.5%. The compound also showed a score in test [2] of 0.07. Further, in [3], the rescue above control came out at 0.31. The cytochrome c release ratio in test [4] worked out at 1.09. Besides, in test [5], the inhibition of aggregation was 7.32%. The glutamate uptake change in test [6] was determined as 12.7%. In test [8], this compound had an aggregation suppression score of 0.237. The parasite load remaining in test [9] was 88.9% (inactive) and 45.6% (inactive). Moreover, the viability in test [9] was 69.5% and 94.9%. Moreover, in test [10], the red/green cell ratio (normalised) was 1.18 (inactive). The normalised cell number in test [10] (setting [13]) came out at 1; in [10] (setting [14]), 1.17. The results for the fold change in [11] (setting [15]) and in test [11] (setting [16]) were 0.881 (inactive) and 2.11, respectively. The cell count in test [11] (setting [17]) is 10900; in test [11] (setting [18]) it was 12400.
As to `CC(=O)[C@H]1CCC2C3C[C@H](C)C4=CC(=O)CC[C@]4(C)C3[C@@H](O)C[C@@]21C` (stereo not given in full), the inhibition in test [1] was -9.54%. The score in test [2] was 0.84. The compound also had a rescue above control in test [3] of 5.72. In addition, the cytochrome c release ratio in test [4] is 0.58. In test [5], the inhibition of aggregation was 53.9%. Also, the glutamate uptake change in [6] amounted to 24.3%. Further, in test [8], the aggregation suppression score came to 0.683. Moreover, the parasite load remaining in test [9] is 75.8% (inactive) and 64.6% (inactive). For the same compound, the viability in [9] was 70.5% and 91.2%. Further, in test [10], the red/green cell ratio (normalised) is 1.01 (inactive). In addition, the normalised cell number in test [10] (setting [13]) turned out to be 1.12; in test [10] (setting [14]), 1.13. For the same compound, the fold change in test [11] (setting [15]) is 0.946 (inactive); in test [11] (setting [16]), 2.37. Further, the cell count was determined as 8730 in [11] (setting [17]) and 9220 in [11] (setting [18]).

The inhibition is the change of the read-out against control, counted positive when it falls. As a reminder, the viability is a read-out of living cells in per cent, often relative to untreated cells.
